Data: PubChem BioAssay AID1159580 (chemical genetic matrix, 2015)
Screen size: about 5,500 compounds; about 2,000 (36%) were called active. Another 18% or so got no clear call; they are omitted. Rule as the data show it: active = normalized growth mostly below about 0.91 (no sharp cut-off); inconclusive = no clear call, values can overlap the other calls; inactive = mostly above about 0.92. The list shows a part of the results.

Experiment: chemical genetic growth profiling, strain panel (AID 1159580);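 also: tested at 20 µM; growth read once vehicle control cultures reached saturation at 30 °C; 1 = growth at the plate median or of vehicle wells; lower values mean less growth of the strain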
Conditions: growth OD

Measured: normalized growth

CCc1nc(N)nc(N)c1-c1ccc(Cl)cc1
inactive: S. cerevisiae deletion strains, locus YJR075W, strain HOC1, hits give low values 0.978 | S. cerevisiae deletion strains, locus YKL009W, strain mrt4, hits give low values 1.01 | S. cerevisiae deletion strains, locus YKL068W, hits give low values 1 | S. cerevisiae deletion strains, locus YKL085W, strain MDH1 (second series), hits give low values 1 | S. cerevisiae deletion strains, locus YKL085W, strain MDH1, hits give low values 1 | S. cerevisiae deletion strains, locus YKL160W, strain elf1, hits give low values 0.948 | S. cerevisiae deletion strains, locus YKL190W, strain CNB1, hits give low values 1.01 | S. cerevisiae deletion strains, locus YKR001C, strain vps1, hits give low values 0.985 | S. cerevisiae deletion strains, locus YKR091W, strain srl3, hits give low values 0.977 | S. cerevisiae deletion strains, locus YLL001W, strain dnm1, hits give low values 0.942 | S. cerevisiae deletion strains, locus YLL026W, hits give low values 0.992 | S. cerevisiae deletion strains, locus YLL041C, strain sdh2, hits give low values 0.972 | S. cerevisiae deletion strains, locus YLR027C, strain aat2, hits give low values 0.984 | S. cerevisiae deletion strains, locus YLR039C, strain RIC1, hits give low values 1.09 | S. cerevisiae deletion strains, locus YLR058C, strain SHM2, hits give low values 1.01 | S. cerevisiae deletion strains, locus YLR102C, strain apc9, hits give low values 1 | S. cerevisiae deletion strains, locus YLR113W, strain HOG1, hits give low values 1.04 | S. cerevisiae deletion strains, locus YLR221C, strain rsa3, hits give low values 1 | S. cerevisiae deletion strains, locus YLR258W, strain gsy2, hits give low values 0.98 | S. cerevisiae deletion strains, locus YLR262C, strain YPT6 (second series), hits give low values 0.958 | S. cerevisiae deletion strains, locus YLR262C, strain YPT6, hits give low values 1.15 | S. cerevisiae deletion strains, locus YLR268W, strain sec22, hits give low values 0.968 | S. cerevisiae deletion strains, locus YLR320W, strain mms22, hits give low values 0.99 | S. cerevisiae deletion strains, locus YLR330W, strain CHS5, hits give low values 1.01 | S. cerevisiae deletion strains, locus YLR342W, strain FKS1 (second series), hits give low values 0.952 | S. cerevisiae deletion strains, locus YLR342W, strain FKS1, hits give low values 0.989 | S. cerevisiae deletion strains, locus YLR357W, strain rsc2, hits give low values 0.96 | S. cerevisiae deletion strains, locus YLR370C, strain arc18, hits give low values 0.972 | S. cerevisiae deletion strains, locus YLR371W, strain rom2, hits give low values 1.01 | S. cerevisiae deletion strains, locus YLR384C, strain iki3, hits give low values 0.964 | S. cerevisiae deletion strains, locus YLR418C, strain cdc73, hits give low values 0.939 | S. cerevisiae deletion strains, locus YML016C, strain PPZ1, hits give low values 0.999 | S. cerevisiae deletion strains, locus YML032C, strain rad52, hits give low values 0.952 | S. cerevisiae deletion strains, locus YML120C, strain ndi1, hits give low values 0.963 | S. cerevisiae deletion strains, locus YML124C, strain tub3, hits give low values 1 | S. cerevisiae deletion strains, locus YMR058W, strain fet3, hits give low values 0.988 | S. cerevisiae deletion strains, locus YMR078C, strain ctf18, hits give low values 0.998 | S. cerevisiae deletion strains, locus YMR125W, strain sto1, hits give low values 0.932 | S. cerevisiae deletion strains, locus YMR129W, hits give low values 0.976 | S. cerevisiae deletion strains, locus YMR205C, strain PFK2, hits give low values 0.956 | S. cerevisiae deletion strains, locus YMR223W, strain ubp8, hits give low values 0.996 | S. cerevisiae deletion strains, locus YMR231W, strain pep5, hits give low values 0.974 | S. cerevisiae deletion strains, locus YMR263W, strain SAP30, hits give low values 1.01 | S. cerevisiae deletion strains, locus YMR307W, strain GAS1, hits give low values 0.916 | S. cerevisiae deletion strains, locus YNL067W, strain RPL9B, hits give low values 0.999 | S. cerevisiae deletion strains, locus YNL071W, strain lat1, hits give low values 0.976 | S. cerevisiae deletion strains, locus YNL128W, strain TEP1, hits give low values 1.02 | S. cerevisiae deletion strains, locus YNL153C, strain GIM3, hits give low values 1.01 | S. cerevisiae deletion strains, locus YNL183C, strain NPR1, hits give low values 0.998 | S. cerevisiae deletion strains, locus YNL209W, strain ssb2, hits give low values 0.979 | S. cerevisiae deletion strains, locus YNL233W, strain BNI4, hits give low values 0.991 | S. cerevisiae deletion strains, locus YNL248C, strain rpa49, hits give low values 0.966 | S. cerevisiae deletion strains, locus YNL250W, strain rad50, hits give low values 1 | S. cerevisiae deletion strains, locus YNL271C, strain bni1, hits give low values 0.998 | S. cerevisiae deletion strains, locus YNL298W, strain CLA4, hits give low values 1 | S. cerevisiae deletion strains, locus YNL307C, strain MCK1, hits give low values 0.972 | S. cerevisiae deletion strains, locus YNL322C, strain KRE1 (second series), hits give low values 0.975 | S. cerevisiae deletion strains, locus YNL322C, strain KRE1, hits give low values 0.967 | S. cerevisiae deletion strains, locus YNR049C, strain mso1, hits give low values 0.968 | S. cerevisiae deletion strains, locus YNR052C, strain pop2, hits give low values 0.931 | S. cerevisiae deletion strains, locus YOL006C, strain TOP1, hits give low values 1.03 | S. cerevisiae deletion strains, locus YOL012C, strain htz1 0.833 | S. cerevisiae deletion strains, locus YOL147C, strain pex11, hits give low values 0.995 | S. cerevisiae deletion strains, locus YOR001W, strain rrp6, hits give low values 0.938 | S. cerevisiae deletion strains, locus YOR061W, strain CKA2, hits give low values 1.01 | S. cerevisiae deletion strains, locus YOR069W, strain VPS5, hits give low values 1 | S. cerevisiae deletion strains, locus YOR070C, strain gyp1, hits give low values 0.998 | S. cerevisiae deletion strains, locus YOR080W, strain dia2, hits give low values 0.951 | S. cerevisiae deletion strains, locus YOR083W, strain WHI5, hits give low values 0.936 | S. cerevisiae deletion strains, locus YOR106W, strain vam3, hits give low values 0.946 | S. cerevisiae deletion strains, locus YOR136W, strain idh2, hits give low values 1.01 | S. cerevisiae deletion strains, locus YOR144C, strain elg1, hits give low values 1.01 | S. cerevisiae deletion strains, locus YOR184W, strain ser1, hits give low values 0.979 | S. cerevisiae deletion strains, locus YOR231W, strain MKK1, hits give low values 1.02 | S. cerevisiae deletion strains, locus YOR265W, strain rbl2, hits give low values 0.976 | S. cerevisiae deletion strains, locus YOR270C, strain vph1, hits give low values 0.932 | S. cerevisiae deletion strains, locus YOR290C, strain snf2, hits give low values 0.896 | S. cerevisiae deletion strains, locus YOR316C, strain cot1, hits give low values 1 | S. cerevisiae deletion strains, locus YPL051W, strain arl3, hits give low values 0.981 | S. cerevisiae deletion strains, locus YPL055C, strain LGE1, hits give low values 1 | S. cerevisiae deletion strains, locus YPL078C, strain atp4, hits give low values 0.959 | S. cerevisiae deletion strains, locus YPL106C, strain sse1, hits give low values 0.956 | S. cerevisiae deletion strains, locus YPL240C, strain hsp82, hits give low values 0.98 | S. cerevisiae deletion strains, locus YPL241C, strain CIN2, hits give low values 1.01 | S. cerevisiae deletion strains, locus YPL256C, strain CLN2, hits give low values 1.09 | S. cerevisiae deletion strains, locus YPR119W, strain clb2, hits give low values 1 | S. cerevisiae deletion strains, locus YPR141C, strain kar3, hits give low values 1 | S. cerevisiae deletion strains, locus YPR163C, strain tif3, hits give low values 0.996 | S. cerevisiae deletion strains, locus YPR167C, strain met16, hits give low values 1.01 | S. cerevisiae deletion strains, strain wtn01, hits give low values 0.975 | S. cerevisiae strains, strain wild type, hits give low values 1
active: S. cerevisiae deletion strains, locus YKR026C, strain gcn3, hits give low values 1.2 [resistant]
